Experimental data taken from PubChem BioAssay (NCATS).

Assay: High-throughput drug toxicity screening in the BPDCN cell line Cal-1 (AID 1224825)
Conditions: Cal-1 BPDCN cell viability, qHTS; at 45.8 µM (top of the series) unless noted
Text: Blastic plasmacytoid dendritic cell neoplasm (BPDCN) is a rare, aggressive and largely incurable hematologic malignancy originating from plasmacytoid dendritic cells (pDCs). Although an initial response to chemotherapy is common, BPDCN prognosis is extremely poor and most patients relapse with drug-resistant disease leading to a median overall survival of ~1 year after diagnosis. To explore novel potential therapeutic strategies in BPDCN, we performed a high-throughput drug toxicity screening in BPDCN cell liens, using of a library of 1,912 small molecules, enriched for compounds that are either approved or in early stages of development for cancer therapy.
A total of 500 exponentially growing Cal-1 cells were seeded per well in 5 uL of media (RPMI + Glutamine, without phenol red plus10% FBS and 1X Pen/Strep) into 1536-well solid white high base tissue culture treated Greiner One Bio Plates (789173-F), using a multidrop combi dispenser and a small sterile cassette. Compounds and controls totaling 23nL per well (negative control DMSO and positive control 9.2 uM Bortezomib-final) were immediately added to the plates using a 1536 head pin tool from Kalypsys. The plates were then covered with stainless steel gasket lids from Kalypsys and incubated for 48 hours at 37C under 95% relative humidity with 5% CO2. After 48 hours, the plates were removed and allowed to reach room temperature before 3 uL of Cell Titer Glo reagent (Promega) were added using an Aurora Flying Reagent Dispenser Bioraptor. The plates were then spun at 1000 rpms to remove bubbles and incubated for 15 minutes at room temperature before reading on a ViewLux using a luminescent filter with a 10 second exposure. The relative luciferase units were used to calculated percent activity using DMSO as 100% and Bortezomib as 0%.
With C[C@]12CCC(=O)C=C1CC[C@@H]1[C@H]3CC[C@](C)(O)[C@@]3(C)CC[C@@H]12 the viability (% of control) was 93.9% [at 92.2 µM]. For CC(C)c1cccc(C(C)C)c1O, the viability (% of control) was 113%. In the case of O=C(O)CCCc1ccc(N(CCCl)CCCl)cc1, the viability (% of control) is reported as 11.8%. C[C@]12CC[C@H]3[C@@H](CC[C@@]45O[C@H]4C(O)=C(C#N)C[C@]35C)[C@H]1CC[C@H]2O gave a viability (% of control) of 51.6%. In the case of CN1C(=O)CCS(=O)(=O)C1c1ccc(Cl)cc1 (stereo not drawn), the viability (% of control) is reported as 112%. CC(NC(C)(C)C)C(=O)c1cccc(Cl)c1 (stereo not drawn) showed a viability (% of control) of 97.9%. COc1cc(OC)c(OC)cc1C=O showed a viability (% of control) of 98.8%. With C[C@]12CC[C@@H]3c4ccc(OC(=O)N(CCCl)CCCl)cc4CC[C@H]3[C@@H]1CC[C@@H]2OP(=O)(O)O the viability (% of control) was 82.9%. In the case of CC(C)C[C@H](CN)CC(=O)O, the viability (% of control) is reported as 132%. Work on C[C@](O)(CS(=O)(=O)c1ccc(F)cc1)C(=O)Nc1ccc(C#N)c(C(F)(F)F)c1 yielded a viability (% of control) of 5.28%. With CN1C(=O)COc2c(C(=O)NC3CN4CCC3CC4)cc(Cl)cc21 (stereo not drawn) the viability (% of control) was 120%. O=P1(N(CCCl)CCCl)NCCCO1 (stereo not drawn) showed a viability (% of control) of 104%. With CCC1(c2ccc(N)cc2)CCC(=O)NC1=O (stereo not drawn) the viability (% of control) was 111%.
